Records with an inconclusive call do not appear. Activity calls are given as the source filed them. Calls follow the shape of the dose curve; as a rule, active = well fitted curve in the direction sought with a large enough effect; inconclusive = small, poorly fitted or top-dose-only effect, or another doubt; inactive = no such curve, though single readings can be large; an effect the other way counts as inactive or inconclusive.
Assays:
[1] = Cell Viability - LYMP2-025 (AID 976); conditions: LYMP2-025 lymphoblastoid cell viability; series mostly up to 92.2 µM;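 also: plate controls were DMSO only for no effect and tetraoctylammonium bromide control for full effect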
How it was run: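 Seed 2500 LYMP2-025 cells/well; 5 hr at 37 C; add compound; 24 hr at 37 C; add CellTiter-Glo; 30 min RT; read luminescence. AC50 from Hill-modelled concentration-response.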

[2] = Cell Viability - LYMP2-002 (AID 977); conditions: LYMP2-002 lymphoblastoid cell viability, qHTS; series mostly up to 92.2 µM;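 also: compound exposure lasted 24 h at 37 °C; plate controls were DMSO only for no effect and 92 µM tetraoctylammonium bromide for full effect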
How it was run: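 Cytotoxicity is scored as concentration-dependent loss of cellular ATP in a human lymphoblastoid line after 24 hr compound treatment at 37 C. AC50 is obtained by modelling concentration-response data with the Hill equation.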

[3] = Cell Viability - LYMP2-006 (AID 978); conditions: LYMP2-006 lymphoblastoid cell viability, qHTS; series mostly up to 92.2 µM; also: % is scaled to controls: 0 for no effect and ±100 for the full control effect; nearly all actives have a fitted effect of over 60% in size
How it was run: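 Human lymphoblastoid cells, 2500 per well, were preincubated 5 hr at 37 C, then exposed to compounds for 24 hr at 37 C in complete medium. Viability was read as intracellular ATP by CellTiter-Glo luminescence; AC50 from Hill-equation fits of qHTS concentration-response data.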

[4] = Cell Viability - LYMP2-007 (AID 979); conditions: LYMP2-007 lymphoblastoid cell viability; series mostly up to 92.2 µM;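 also: cells exposed to compound for 24 h before reading; 0% = DMSO only and the negative end = 92 µM tetraoctylammonium bromide; nearly all actives have a fitted effect of over 60% in size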
How it was run: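 Luminescent ATP signal (CellTiter-Glo) serves as the viability read-out after 24 hr compound treatment of lymphoblastoid cells in complete medium at 37 C. Concentration-response data were fitted to the Hill equation to give AC50 values.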

[5] = Cell Viability - LYMP2-008 (AID 980); conditions: LYMP2-008 lymphoblastoid cell viability, qHTS; series mostly up to 92.2 µM; also: % is scaled to controls: 0 for no effect and ±100 for the full control effect; nearly all actives have a fitted effect of over 60% in size
How it was run: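 qHTS, human lymphoblastoid line, 2500 cells/well; 5 hr preincubation, 24 hr compound, 37 C. CellTiter-Glo ATP luminescence. AC50 via Hill equation. Tetraoctylammonium bromide positive control.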

[6] = Cell Viability - LYMP2-010 (AID 981); conditions: LYMP2-010 lymphoblastoid cell viability, qHTS; series mostly up to 92.2 µM; also: % is scaled to controls: 0 for no effect and ±100 for the full control effect; nearly all actives have a fitted effect of over 55% in size
How it was run: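 Luminescent ATP signal (CellTiter-Glo) served as the viability read-out. Cells of the human lymphoblastoid line were treated with compound over a concentration range for 24 hours at 37 C, and AC50 values came from Hill-equation modeling.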

[7] = Cell Viability - LYMP2-012 (AID 982); conditions: LYMP2-012 lymphoblastoid cell viability qHTS; series mostly up to 92.2 µM;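 also: cellular ATP by luciferase luminescence where a drop means cytotoxicity; cells exposed to compound for one day before reading; 0% = DMSO only and full loss = 92 µM tetraoctylammonium bromide; nearly all actives have a fitted effect of over 55% in size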
[8] = Cell Viability - LYMP2-014 (AID 983); conditions: LYMP2-014 lymphoblastoid cells, viability qHTS; series mostly up to 92.2 µM;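 also: plate controls were DMSO only for no effect and 92 µM tetraoctylammonium bromide for full effect; nearly all actives have a fitted effect of over 50% in size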
How it was run: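 Luminescent ATP signal (CellTiter-Glo, 30 min at room temperature) serves as the viability read-out after 24 hr compound exposure at 37 C. Cells were seeded at 2500 per well and settled 5 hr beforehand.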

[9] = Cell Viability - LYMP2-016 (AID 984); conditions: LYMP2-016 lymphoblastoid cell viability, qHTS; series mostly up to 92.2 µM; also: % is scaled to controls: 0 for no effect and ±100 for the full control effect; nearly all actives have a fitted effect of over 55% in size
How it was run: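 Human lymphoblastoid cells (LYMP2-016), 2500/well in complete medium, preincubated 5 hr at 37 C, then compound-treated 24 hr at 37 C. Intracellular ATP read by CellTiter-Glo luminescence after 30 min at room temperature; AC50 from Hill-equation concentration-response fits.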

[10] = Cell Viability - LYMP2-018 (AID 985); conditions: LYMP2-018 lymphoblastoid cells, viability (qHTS); series mostly up to 92.2 µM;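 also: plate controls were DMSO only for no effect and tetraoctylammonium bromide at 92 µM for full effect; nearly all actives have a fitted effect of over 50% in size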
How it was run: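 Luminescent ATP signal (CellTiter-Glo, read after 30 min at room temperature) reports viable cells after 24 hr compound treatment at 37 C. Concentration-response data were fitted to the standard Hill equation for AC50.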

[11] = Cell Viability - LYMP2-020 (AID 986); conditions: series mostly up to 92.2 µM;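 also: plate controls were DMSO only for no effect and tetraoctylammonium bromide at 92 µM for full effect; nearly all actives have a fitted effect of over 55% in size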
How it was run: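 Luminescent ATP signal (CellTiter-Glo, 30 min at room temperature) is the read-out after 24 h compound treatment of lymphoblastoid cells at 37 C. AC50 values come from Hill-equation fits across concentrations.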

[12] = Cell Viability - LYMP2-022 (AID 987); conditions: LYMP2-022 lymphoblastoid cell viability; series mostly up to 92.2 µM
How it was run: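 qHTS: human lymphoblastoid cells 2500/well; 5 hr 37 C; cpd added; 24 hr 37 C; CellTiter-Glo, 30 min RT; luminescence. AC50 via Hill fit; tetraoctylammonium bromide positive ctrl.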

[13] = Cell Viability - LYMP2-024 (AID 988); conditions: LYMP2-024 lymphoblastoid cell viability; series mostly up to 92.2 µM;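 also: plate controls were DMSO only for no effect and 92 µM tetraoctylammonium bromide for full effect; nearly all actives have a fitted effect of over 60% in size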
How it was run: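 Steps: seed 2500 cells/well, 5 hr 37 C; add compound, 24 hr 37 C; add CellTiter-Glo, 30 min room temperature; read luminescence. AC50 derived by Hill modelling of concentration-dependent ATP loss.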

[14] = Cell Viability - LYMP2-026 (AID 989); conditions: LYMP2-026 lymphoblastoid cell viability, qHTS; series mostly up to 92.2 µM; also: % is scaled to controls: 0 for no effect and ±100 for the full control effect; nearly all actives have a fitted effect of over 50% in size
How it was run: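 Luminescent ATP signal (CellTiter-Glo, 30 min room temperature) measures viable lymphoblastoid cells after 24 hr compound treatment at 37 C. Decreased ATP reflects acute toxicity; AC50 values come from Hill-equation modeling.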

[15] = Cell Viability - LYMP1-002 - Assay at 24 hr (AID 993); conditions: LYMP1-002 lymphoblastoid cells viability; series mostly up to 92.2 µM; also: % is scaled to controls: 0 for no effect and ±100 for the full control effect
How it was run: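 Cells plated 2500/well, 5 hr 37 C; compounds added, 24 hr 37 C; CellTiter-Glo added, 30 min RT; luminescence read. Tetraoctylammonium bromide positive control. Hill-equation AC50.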

[16] = Cell Viability - LYMP1-002 - Assay at 40 hr (AID 994); conditions: LYMP1-002 lymphoblastoid cell viability; series mostly up to 92.2 µM
How it was run: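 Luminescent ATP signal served as the viability readout, with decreases taken as toxicity. Cells were treated with compounds across a concentration range for 40 hours at 37 C, and AC50 values came from standard Hill modeling.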

[17] = target: Glutathione peroxidase 1 (Homo sapiens) (UniProt P07203); test: Primary qHTS Assay for Inhibitors of Recombinant Selenoprotein Glutathione Peroxidase 1 (GPX1) (AID 1845191); conditions: recombinant GPX1, GR-coupled NADPH fluorescence, 15 min; series mostly up to 48.8 µM; also: % is scaled to controls: 0 for no effect and ±100 for the full control effect; nearly all actives have a fitted effect of over 65% in size
How it was run: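 10 nM GPX1 + cpd, 30 min RT; start w/ 1 mM GSH, 0.5 mM cumene hydroperoxide, 0.5 mM NADPH, 100 nM GR, 0.01% BSA; buffer 50 mM Tris-HCl pH 7.5, 2 mM EDTA, 150 mM NaCl; Fl 340/450, 0 & 15 min.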

[18] = target: Phospholipid hydroperoxide glutathione peroxidase GPX4 (Homo sapiens) (UniProt P36969); test: Primary qHTS Assay for Inhibitors of Recombinant Selenoprotein Glutathione Peroxidase 4 (GPX4) (AID 1845192); conditions: recombinant GPX4, GR-coupled NADPH fluorescence, 15 min; series mostly up to 50 µM; also: % is scaled to controls: 0 for no effect and ±100 for the full control effect; nearly all actives have a fitted effect of over 65% in size
How it was run: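 NADPH consumption, followed by fluorescence at 340/450 nm between 0 and 15 min, reports GPX4 activity via coupled glutathione reductase (100 nM). Enzyme 200 nM was pre-exposed to compound 30 min; 0.5 mM cumene hydroperoxide and 1 mM GSH served as substrates.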

[19] = target: Rap guanine nucleotide exchange factor 3 (Homo sapiens) (UniProt O95398); test: Counterscreen qHTS for antagonist of cAMP-regulated guanine nucleotide exchange factor 3 (EPAC1) (AID 1645888); conditions: Rap1B-BODIPY-GDP nucleotide exchange, fluorescence; series mostly up to 30.8 µM;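 also: fluorescence loss as bound BODIPY-GDP is released from Rap1B; % of control where 0% means no effect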
How it was run: (§1)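 Rap1B-BODIPY-GDP 250 nM + GDP 50 uM; cpds 7-pt, final 9.74 nM–152 uM (activator mode) or from 7.32 nM upwards (inhibitor mode); RT; FI 480/540 nm at 5 and 30 min, then ± cAMP, reread.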

[20] = target: Rap guanine nucleotide exchange factor 3 (Homo sapiens) (UniProt O95398); test: Counterscreen qHTS for agonist of cAMP-regulated guanine nucleotide exchange factor 3 (EPAC1) (AID 1645889); conditions: EPAC1 Rap1B-BODIPY-GDP exchange, fluorescence; series mostly up to 154 µM; also: % of control where 0% means no effect; nearly all actives have a fitted effect of over 40% in size
How it was run: as §1

Sequence of Glutathione peroxidase 1 (Homo sapiens) (P07203 whole entry, looked up): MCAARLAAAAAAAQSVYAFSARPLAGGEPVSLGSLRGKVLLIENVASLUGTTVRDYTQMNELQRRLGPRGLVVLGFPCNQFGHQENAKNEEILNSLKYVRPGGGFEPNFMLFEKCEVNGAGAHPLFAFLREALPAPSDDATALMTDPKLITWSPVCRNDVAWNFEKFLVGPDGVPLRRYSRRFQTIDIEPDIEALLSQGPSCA
Sequence of Phospholipid hydroperoxide glutathione peroxidase GPX4 (Homo sapiens) (P36969 whole entry, looked up): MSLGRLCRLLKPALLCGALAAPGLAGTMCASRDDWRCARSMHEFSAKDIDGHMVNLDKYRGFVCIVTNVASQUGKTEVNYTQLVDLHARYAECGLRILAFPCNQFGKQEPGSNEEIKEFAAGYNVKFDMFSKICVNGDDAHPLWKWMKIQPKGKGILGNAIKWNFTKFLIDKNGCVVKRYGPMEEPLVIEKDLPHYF
Sequence of Rap guanine nucleotide exchange factor 3 (Homo sapiens) (O95398 whole entry, looked up): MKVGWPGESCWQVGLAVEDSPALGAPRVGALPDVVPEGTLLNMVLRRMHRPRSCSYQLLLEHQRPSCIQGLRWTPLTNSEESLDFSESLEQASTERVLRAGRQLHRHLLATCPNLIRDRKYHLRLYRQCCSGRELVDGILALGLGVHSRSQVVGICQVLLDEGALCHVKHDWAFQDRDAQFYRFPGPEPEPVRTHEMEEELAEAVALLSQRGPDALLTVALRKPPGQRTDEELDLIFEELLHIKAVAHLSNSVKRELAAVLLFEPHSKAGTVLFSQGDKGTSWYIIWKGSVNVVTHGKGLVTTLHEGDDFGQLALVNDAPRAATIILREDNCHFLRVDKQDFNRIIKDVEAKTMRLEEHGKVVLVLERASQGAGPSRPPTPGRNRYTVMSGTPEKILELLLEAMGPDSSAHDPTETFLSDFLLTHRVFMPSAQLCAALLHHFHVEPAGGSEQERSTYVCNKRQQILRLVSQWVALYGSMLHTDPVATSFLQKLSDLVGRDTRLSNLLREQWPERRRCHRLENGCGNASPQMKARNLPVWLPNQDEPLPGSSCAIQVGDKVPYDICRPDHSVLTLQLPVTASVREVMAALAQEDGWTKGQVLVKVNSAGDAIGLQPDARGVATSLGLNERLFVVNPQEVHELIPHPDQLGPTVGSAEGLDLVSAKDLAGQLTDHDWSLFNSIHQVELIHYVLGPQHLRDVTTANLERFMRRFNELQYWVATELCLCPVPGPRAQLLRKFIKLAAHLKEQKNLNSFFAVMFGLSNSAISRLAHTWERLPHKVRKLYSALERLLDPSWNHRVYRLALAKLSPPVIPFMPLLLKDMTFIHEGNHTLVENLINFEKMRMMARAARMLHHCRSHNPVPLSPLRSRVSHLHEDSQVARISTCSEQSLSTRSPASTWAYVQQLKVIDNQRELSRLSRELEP

CC(C)(c1cc(Br)c(O)c(Br)c1)c1cc(Br)c(O)c(Br)c1
inactive: outcome [1] | outcome [2] | outcome [3] | outcome [4] | outcome [5] | outcome [6] | outcome [7] | outcome [8] | outcome [9] | outcome [10] | outcome [11] | outcome [12] | outcome [13] | outcome [14] | outcome [15] | outcome [16]

OC[C@H]1NC[C@@H](O)[C@@H](O)[C@@H]1O
inactive: Potency [17] | Potency [18]

Cc1ccc(P(=O)(CSC(=N)N)c2ccc(C)cc2)cc1
inactive: outcome [19] | activation [20] -0.0561% [at 30.8 µM]

Reference: PubChem BioAssay (NCATS)
